About 83,000 compounds went through this panel and 20% of them were active in at least one assay; those are over-represented in the sample as a whole.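 A percent growth of 40 corresponds to 60% growth inhibition; 0 means no net growth; -100 means all cells died. Active threshold: below 10.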 Activity calls are given as the source filed them.
Assays:
Assay in all cases: NCI-60 one-dose screen, 48 h (100 = growth as untreated, 0 = no growth, -100 = all killed)
Settings in all cases: 10 µM unless noted
DU-145 prostate = system: DU-145 prostate
K-562 leukemia = system: K-562 leukemia
MALME-3M melanoma = system: MALME-3M melanoma
MDA-MB-231 breast = system: MDA-MB-231 breast
RXF 393 renal = system: RXF 393 renal
SF-268 CNS = system: SF-268 CNS
SF-295 CNS = system: SF-295 CNS
SF-539 CNS = system: SF-539 CNS
UACC-257 melanoma = system: UACC-257 melanoma
M14 melanoma = system: M14 melanoma

Measured: growth

COc1cc(-c2nn(C(C)(C)C)cc2-c2ccnc(NCCCNS(=O)(=O)c3ccc(C)cc3)n2)ccc1Cl
active: RXF 393 renal 4.95%
inactive: DU-145 prostate 74% | K-562 leukemia 57.7% | MALME-3M melanoma 94.4% | MDA-MB-231 breast 58.4% | SF-268 CNS 63.9% | SF-295 CNS 88% | SF-539 CNS 91.3% | UACC-257 melanoma 94.6% | M14 melanoma 90.5%

NS(=O)(=O)c1ccc(Nc2nc(SCC(=O)c3ccc(Cl)cc3)nc3c2CCCC3)cc1
inactive: DU-145 prostate 41.1% | K-562 leukemia 27.9% | MALME-3M melanoma 66.6% | MDA-MB-231 breast 49.6% | RXF 393 renal 35.6% | SF-268 CNS 62.2% | SF-295 CNS 50.3% | SF-539 CNS 62.3% | UACC-257 melanoma 62.3% | M14 melanoma 59.6%

C=C(C)[C@@H]1CC[C@]2(COP(=O)(OCC)OCC)CC[C@]3(C)[C@H](CC[C@@H]4[C@@]5(C)CCCNC(C)(C)[C@@H]5CC[C@]43C)[C@@H]12
inactive: DU-145 prostate 31.8% | MDA-MB-231 breast 52% | SF-268 CNS 50.1% | SF-295 CNS 19.8% | SF-539 CNS 57.7% | UACC-257 melanoma 29.1%
active: K-562 leukemia -10.7% | MALME-3M melanoma -51.8% | RXF 393 renal -8.28% | M14 melanoma -46.4%

Cn1cc(-c2nnc(N)nc2-c2c[nH]c3ccc(F)cc23)c2cc(F)ccc21
inactive: DU-145 prostate 88.2% | K-562 leukemia 48.6% | MALME-3M melanoma 77.7% | MDA-MB-231 breast 78.3% | RXF 393 renal 98.7% | SF-268 CNS 74.4% | SF-295 CNS 59.4% | SF-539 CNS 95.4% | UACC-257 melanoma 121% | M14 melanoma 73.3%

CC(=O)Nc1cccc(Nc2nc(N[C@H](C)c3ccccc3)c3ccccc3n2)c1
active: K-562 leukemia 5.94% | RXF 393 renal -5.79%
inactive: DU-145 prostate 65% | MALME-3M melanoma 71.3% | MDA-MB-231 breast 57.8% | SF-268 CNS 62.9% | SF-295 CNS 42.3% | SF-539 CNS 73.9% | UACC-257 melanoma 58.6% | M14 melanoma 58.7%

O=S(=O)(Nc1ccc(I)cc1Cl)c1ccc(-c2cnc(C3CC3)o2)cc1
active: RXF 393 renal -4.05% | SF-295 CNS 2.33%
inactive: DU-145 prostate 50.2% | K-562 leukemia 19.8% | MALME-3M melanoma 47.3% | MDA-MB-231 breast 57.5% | SF-268 CNS 58.9% | SF-539 CNS 21.4% | UACC-257 melanoma 58.5% | M14 melanoma 29.6%

CNCc1cccc2c1OCCCCCCC(C)(O)CC(C)(C)S(=O)(=O)c1ccc(cc1)-c1cnc(N)c(n1)C(=O)N2 (stereo not given)
inactive: SF-268 CNS 13.2% | SF-295 CNS 10.9% | UACC-257 melanoma 18.1%
active: DU-145 prostate 9.36% | K-562 leukemia -29.3% | MALME-3M melanoma -58.7% | MDA-MB-231 breast -6.41% | RXF 393 renal -90.7% | SF-539 CNS -72% | M14 melanoma -88.9%

COc1cc(-c2nn(C(C)(C)C)cc2-c2ccnc(NCCCNS(=O)(=O)c3ccc(F)cc3)n2)ccc1Cl
inactive: DU-145 prostate 74.1% | K-562 leukemia 40.2% | MALME-3M melanoma 86.1% | MDA-MB-231 breast 60.1% | SF-268 CNS 58% | SF-295 CNS 80.5% | SF-539 CNS 91.2% | UACC-257 melanoma 93.3% | M14 melanoma 93.3%
active: RXF 393 renal 8.65%

Cc1occc1-c1nc2s/c(=C/c3ccc(-c4cc(C(F)(F)F)ccc4Cl)o3)c(=O)n2n1
inactive: DU-145 prostate 103% | K-562 leukemia 105% | MALME-3M melanoma 98.5% | MDA-MB-231 breast 104% | RXF 393 renal 108% | SF-268 CNS 97.2% | SF-295 CNS 99.7% | SF-539 CNS 103% | UACC-257 melanoma 105% | M14 melanoma 97.1%

CCc1cccc2c3c(sc12)C(c1ccc(OC)cc1)C(C#N)=C(/N=C/c1ccc(Cl)cc1)O3 (stereo not given)
inactive: DU-145 prostate 18.8% | K-562 leukemia 11.1% | MALME-3M melanoma 48.3% | MDA-MB-231 breast 40.3% | SF-268 CNS 60% | UACC-257 melanoma 72%
active: RXF 393 renal -11.4% | SF-295 CNS 6.9% | SF-539 CNS 1.2% | M14 melanoma 4.74%

CC(C)(O)c1cncc(-c2ccc3ncnc(NCc4ccccc4)c3c2)c1
inactive: DU-145 prostate 62.7% | K-562 leukemia 103% | MALME-3M melanoma 101% | MDA-MB-231 breast 72.9% | SF-268 CNS 65% | SF-295 CNS 85% | SF-539 CNS 85.3% | UACC-257 melanoma 95.5% | M14 melanoma 105%
active: RXF 393 renal -7.38%

CC(=O)N1N=C(c2cccc(-n3cccc3)c2)CC1c1cccc(F)c1 (stereo not given)
inactive: DU-145 prostate 114% | K-562 leukemia 99.9% | MALME-3M melanoma 88.3% | MDA-MB-231 breast 94.8% | RXF 393 renal 86.1% | SF-268 CNS 113% | SF-295 CNS 107% | SF-539 CNS 101% | UACC-257 melanoma 104% | M14 melanoma 97.6%

O=C(CSc1nc2ccccc2c(=O)n1-c1ccccc1)Nc1cccc(C(=O)/C=C/c2ccccc2)c1
inactive: DU-145 prostate 94.8% | K-562 leukemia 70.1% | MALME-3M melanoma 101% | MDA-MB-231 breast 94.3% | RXF 393 renal 83.1% | SF-268 CNS 94.8% | SF-295 CNS 98% | SF-539 CNS 98.8% | UACC-257 melanoma 99.8% | M14 melanoma 97.5%

COc1ccc(NCc2cn(-c3ccc(C(=O)O)cc3)nc2-c2cc(C(F)(F)F)cc(C(F)(F)F)c2)cc1
inactive: DU-145 prostate 103% | K-562 leukemia 90.5% | MALME-3M melanoma 86.8% | MDA-MB-231 breast 101% | RXF 393 renal 111% | SF-268 CNS 99.2% | SF-295 CNS 102% | SF-539 CNS 86.5% | UACC-257 melanoma 105% | M14 melanoma 96.4%

CN1CCC(n2cc(Nc3ncc4c(=O)n(-c5c(Cl)cccc5Cl)cc(Br)c4n3)cn2)CC1
active: K-562 leukemia 6.48% | RXF 393 renal -58.3% | SF-539 CNS 5.25%
inactive: DU-145 prostate 23.1% | MALME-3M melanoma 69.5% | MDA-MB-231 breast 22% | SF-268 CNS 39.7% | SF-295 CNS 42.4% | UACC-257 melanoma 82.1% | M14 melanoma 35%

Cc1cccc2c3c(sc12)C(c1ccc(Cl)cc1)c1c(nc(CC(=O)Nc2ccccc2)[nH]c1=O)O3 (stereo not given)
inactive: DU-145 prostate 93% | K-562 leukemia 20.9% | MALME-3M melanoma 51.3% | MDA-MB-231 breast 77% | RXF 393 renal 39.9% | SF-268 CNS 66.7% | SF-295 CNS 29.1% | SF-539 CNS 40% | UACC-257 melanoma 79.8% | M14 melanoma 61.7%

CCNC(=O)N1CCc2cc(OC)c(OCCc3ccc(OC)cc3)cc2C1c1ccc(Cl)cc1C (stereo not given)
inactive: DU-145 prostate 16.2% | K-562 leukemia 12.3% | MALME-3M melanoma 60.4% | MDA-MB-231 breast 12.4% | SF-268 CNS 27.1% | SF-295 CNS 13.3% | UACC-257 melanoma 44.7% | M14 melanoma 17.5%
active: RXF 393 renal -4.98% | SF-539 CNS 5.79%

Cc1ccc(C(=O)NN2C(=O)/C(=C/C=C/c3ccco3)SC2=S)cc1
inactive: DU-145 prostate 103% | K-562 leukemia 49.3% | MALME-3M melanoma 93.9% | MDA-MB-231 breast 96.7% | RXF 393 renal 131% | SF-268 CNS 96.9% | SF-295 CNS 102% | SF-539 CNS 93.4% | UACC-257 melanoma 91% | M14 melanoma 99.8%

C=CCOc1cccc(/C=C2\SC(=S)N(C3CC(=O)N(c4ccc(Br)cc4)C3=O)C2=O)c1 (stereo not given)
inactive: DU-145 prostate 109% | K-562 leukemia 88.1% | MALME-3M melanoma 100% | MDA-MB-231 breast 96.3% | RXF 393 renal 132% | SF-268 CNS 103% | SF-295 CNS 97.8% | SF-539 CNS 101% | UACC-257 melanoma 108% | M14 melanoma 106%

COc1cc(-c2nn(C(C)(C)C)cc2-c2ccnc(NCCCNS(=O)(=O)c3cccc(F)c3)n2)ccc1Cl
active: RXF 393 renal -0.456%
inactive: DU-145 prostate 69.3% | K-562 leukemia 33.4% | MALME-3M melanoma 88.4% | MDA-MB-231 breast 61% | SF-268 CNS 56.7% | SF-295 CNS 83.7% | SF-539 CNS 88.4% | UACC-257 melanoma 97.4% | M14 melanoma 80%

COc1cccc2cc(-c3cc4ccccc4[nH]3)/c(=N\NC(=O)c3ccc(Cl)cc3)oc12
inactive: DU-145 prostate 48.3% | K-562 leukemia 22.1% | MALME-3M melanoma 61.7% | MDA-MB-231 breast 41.3% | RXF 393 renal 45.9% | SF-268 CNS 32.9% | SF-295 CNS 43.2% | SF-539 CNS 33.1% | UACC-257 melanoma 17.4% | M14 melanoma 31.9%

COc1ccc2[nH]cc(-c3csc4nc(-c5ccccc5)cn34)c2c1
active: RXF 393 renal -15.7% | SF-295 CNS -2.19% | SF-539 CNS -6.33%
inactive: DU-145 prostate 18.4% | K-562 leukemia 11.2% | MALME-3M melanoma 54.2% | MDA-MB-231 breast 20.8% | SF-268 CNS 41.1% | UACC-257 melanoma 60.4% | M14 melanoma 11.6%

C[C@@H](Nc1c(C#N)cnc2ccc(-c3cnc(Cl)c(NS(C)(=O)=O)c3)cc12)c1ccccc1
inactive: K-562 leukemia 15.3% | MDA-MB-231 breast 11.5% | UACC-257 melanoma 14.8%
active: DU-145 prostate 7.73% | MALME-3M melanoma -12.9% | RXF 393 renal -40.2% | SF-268 CNS -1.52% | SF-295 CNS -20.8% | SF-539 CNS -20.7% | M14 melanoma 4.3%

Cc1[nH]c(C(=O)Nc2ccccc2OCc2cccc(C(=O)N3CCC[C@@H](N)C3)c2)c(Cl)c1Cl
active: DU-145 prostate -89.3% | K-562 leukemia -49.6% | MALME-3M melanoma -79.1% | MDA-MB-231 breast -75.8% | RXF 393 renal -87.6% | SF-268 CNS -66.9% | SF-295 CNS -91.7% | SF-539 CNS -89.2% | UACC-257 melanoma -72.4% | M14 melanoma -85.7%

C#CC(=O)N(c1ccc(OC)cc1OC)C(C(=O)NCC(=O)OCC)c1cccs1 (stereo not given)
active: K-562 leukemia 3.23% | MALME-3M melanoma -61.8% | SF-268 CNS -23.1% | SF-295 CNS -67.9% | SF-539 CNS -86%
inactive: DU-145 prostate 33.2% | MDA-MB-231 breast 22.4% | RXF 393 renal 56.5% | UACC-257 melanoma 86.6% | M14 melanoma 80.9%

Nc1ncc(-c2ccc3ncnc(N4CCc5cc(F)c(Cl)cc54)c3c2)cn1
inactive: DU-145 prostate 10.8% | K-562 leukemia 34.6% | MALME-3M melanoma 33.6% | SF-268 CNS 16.9% | SF-295 CNS 13.2% | UACC-257 melanoma 50.6% | M14 melanoma 33.8%
active: MDA-MB-231 breast 0.108% | RXF 393 renal -47.5% | SF-539 CNS 8.74%

Source: PubChem BioAssay (NCI)
